Records with an inconclusive call do not appear. Where a call stands in place of a potency, no number is given. The source made the active and inactive calls. Calls come from the whole dose curve.
Target: Muscarinic acetylcholine receptor M1 (Homo sapiens) (UniProt P11229)
Assay: Cholinergic receptor muscarinic 1 (CHRM1) small molecule antagonists, cell-based qHTS assay (AID 1963588); note: nearly all actives have a fitted effect of over 40% in size
Conditions: CHRM1-CHO antagonist mode, calcium flux fluorescence; series mostly up to 61.5 µM
Excerpt: National Center for Advancing Translational Sciences [NCATS]
Division of Preclinical Innovation [DPI]
U.S. Environmental Protection Agency [EPA]
National Institutes of Environmental Health Sciences [NIEHS]
National Toxicology Program [NTP]
U.S. Food and Drug Administration [FDA]
The CHRM1 is a muscarinic receptor. This receptor plays a crucial role in learning and memory processes and has long been identified as a promising therapeutic target for the improvement of cognitive decline in Alzheimer's disease (AD). The CHRM1-CHO cell line stably expressing human muscarinic acetylcholine receptor M1 (CHRM1) can be used for screening agonists and antagonists of interactions between CHRM1 and its ligands. The CHRM1-CHO Calcium Flux Assay is a homogeneous fluorescence-based assay for detecting the intracellular calcium level using FDSS kinetic plate reader system.
Tox21 Assay Protocol Summary:
CHRM1-CHO cells were dispensed at 1000 cells/3uL/well in 1536-well black-clear bottom plates using a Multidrop Dispenser. After the assay plates were incubated at a 37 C/5% CO2 incubator for 18 h, 3 uL of Dye Loading Buffer was transferred to the assay plate by a Flying Reagent Dispenser. The assay plates were incubated at 37 C for 1h. For antagonist mode, 23 nL of compounds dissolved in DMSO, positive controls or DMSO only was transferred to the assay plate by a pin tool. After 5 min incubation at room temperature, 1.5 uL of acetylcholine at 50nM was added to each well. The fluorescence intensity in the plates was measured using FDSS 7000EX kinetic plate reader for 3 min at 1 sec intervals. Each test compound was measured at 15 concentrations in three independent runs.

Muscarinic acetylcholine receptor M1 (Homo sapiens), sequence (P11229 whole entry, looked up): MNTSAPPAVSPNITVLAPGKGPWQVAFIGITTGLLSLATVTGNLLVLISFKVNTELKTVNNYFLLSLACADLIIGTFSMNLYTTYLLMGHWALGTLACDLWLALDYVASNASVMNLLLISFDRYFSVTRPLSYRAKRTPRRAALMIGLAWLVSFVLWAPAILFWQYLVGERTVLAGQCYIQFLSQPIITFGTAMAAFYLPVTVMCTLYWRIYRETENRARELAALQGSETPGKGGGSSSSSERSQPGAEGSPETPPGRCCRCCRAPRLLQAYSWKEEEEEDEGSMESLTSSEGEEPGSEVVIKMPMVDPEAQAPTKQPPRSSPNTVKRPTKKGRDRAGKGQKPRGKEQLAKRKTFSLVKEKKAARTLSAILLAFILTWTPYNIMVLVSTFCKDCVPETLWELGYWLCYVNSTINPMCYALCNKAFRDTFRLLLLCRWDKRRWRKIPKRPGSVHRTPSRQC

Row | Compound | Potency
1 | CCCCCC(=O)O | inactive
2 | Cc1ccc(S(=O)(=O)O)cc1C | inactive
3 | CNC[C@H](O)c1cccc(O)c1 | inactive
4 | CCOC(=O)C(C#N)=C(c1ccccc1)c1ccccc1 | inactive
5 | NCCNc1cccc2ccccc12 | inactive
6 | NC(=O)NC(N)=O | inactive
7 | O=C1c2c(O)cccc2Cc2cccc(O)c21 | inactive
8 | c1ccc2scnc2c1 | inactive
9 | O=C(OCc1ccccc1)c1ccc(O)cc1 | inactive
10 | CC(C)OP(=O)(CP(=O)(OC(C)C)OC(C)C)OC(C)C | inactive
11 | OC1CCCCC1 | inactive
12 | c1ccc(Nc2ccccc2)cc1 | inactive
13 | COCCOC(=O)c1ccccc1C(=O)OCCOC | inactive
14 | CC(C)CC(=O)CC(C)CC(C)C (stereo not given) | inactive
15 | COC(=O)c1ccc(C)cc1 | inactive
16 | CC(CCO)CC(C)(C)C (stereo not given) | inactive
17 | O=S(=O)(O)c1ccc2nc(-c3ccccc3)[nH]c2c1 | inactive
18 | O=C1C(c2[nH]c3ccccc3c2O)=Nc2ccccc21 | inactive
19 | Cc1ccc(C(C)C)cc1 | inactive
20 | CCc1cccc(O)c1 | inactive

Row | Compound | Potency
21 | Clc1ccc(Cl)c(Cl)c1Cl | inactive
22 | CCCCOCCO | inactive
23 | Cc1ccc(S(=O)(=O)N=C=O)cc1 | inactive
24 | CC(=O)OCC(=O)[C@@]12N=C(C)O[C@@H]1C[C@H]1[C@@H]3CCC4=CC(=O)C=C[C@]4(C)[C@H]3[C@@H](O)C[C@@]12C | inactive
25 | O=C1NC(=O)c2ccccc21 | inactive
26 | C=CC(=O)OCCOCCOCCOCCOC(=O)C=C | inactive
27 | CC1=CCC2CC1C2(C)C (stereo not given) | inactive
28 | [Na+] | inactive
29 | O=C(O)c1ccccc1C(=O)O | inactive
30 | O=C(O)CN(CC(=O)O)CC(=O)O | inactive
31 | COc1cc(O)c(C(=O)c2ccccc2)cc1S(=O)(=O)O | inactive
32 | O=c1c(O)c(-c2ccc(O)cc2)oc2cc(O)cc(O)c12 | inactive
33 | CC(=O)c1ccccn1 | inactive
34 | CCCCCCCCCCCCc1ccccc1 | inactive
35 | CCCCOCCOCCOC(C)=O | inactive
36 | CCCCC(CC)COC(=O)C(C#N)=C(c1ccccc1)c1ccccc1 (stereo not given) | inactive
37 | OCc1cccc(Oc2ccccc2)c1 | inactive
38 | c1ccc(Oc2ccccc2)cc1 | inactive
39 | Cc1ccc([N+](=O)[O-])c(C)c1 | inactive
40 | CCc1ccccc1CC | inactive

From PubChem BioAssay (Tox21)
